# Measured values as given in ChEMBL document CHEMBL3433997, “St. Jude Leishmania screening dataset” (2016).
# Legend:
# Type in all cases: functional
# [1] = target: Solute carrier family 2, facilitated glucose transporter member 1 (Homo sapiens) (UniProt P11166); assay: ST_JUDE_LEISH: Cytotoxicity at 2uM final concentration against transgenic Leishmania Mexicana promastigotes LmGLUT1 that are glucose transport deficient and complemented with the human glucose transporter GLUT1. Activity is measured by DNA content using SYBR green in vitro
# [2] = target: Hexose transporter 1 (Plasmodium falciparum) (UniProt O97467); assay: ST_JUDE_LEISH: Cytotoxicity at 2uM final concentration against transgenic Leishmania Mexicana promastigotes LmPfHT that are glucose transport deficient and complemented with the Plasmodium falciparum hexose transporter. Activity is measured by DNA content using SYBR green in vitro
# [3] = target: Glucose transporter (Leishmania mexicana) (UniProt O61059); assay: ST_JUDE_LEISH: Cytotoxicity at 2uM final concentration against transgenic Leishmania Mexicana promastigotes LmGT2 that are glucose transport deficient and complemented with the L. Mexicana glucose transporter 2. Activity is measured by DNA content using SYBR green in vitro
# Sequence of Solute carrier family 2, facilitated glucose transporter member 1 (Homo sapiens) (P11166 whole entry): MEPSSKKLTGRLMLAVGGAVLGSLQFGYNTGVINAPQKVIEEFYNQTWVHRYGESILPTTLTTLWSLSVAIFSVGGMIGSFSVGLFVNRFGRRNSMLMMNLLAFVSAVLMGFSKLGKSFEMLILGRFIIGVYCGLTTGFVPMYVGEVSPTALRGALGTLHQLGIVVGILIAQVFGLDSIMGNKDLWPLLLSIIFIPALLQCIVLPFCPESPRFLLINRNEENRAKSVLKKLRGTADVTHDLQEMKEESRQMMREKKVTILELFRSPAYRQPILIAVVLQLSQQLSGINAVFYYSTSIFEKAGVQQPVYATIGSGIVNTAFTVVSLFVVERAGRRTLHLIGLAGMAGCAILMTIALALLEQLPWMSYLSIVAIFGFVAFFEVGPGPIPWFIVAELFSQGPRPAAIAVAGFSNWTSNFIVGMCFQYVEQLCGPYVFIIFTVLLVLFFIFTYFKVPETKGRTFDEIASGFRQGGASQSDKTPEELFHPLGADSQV
Structure (SMILES),inhibition [1],inhibition [2],inhibition [3]
O=C(Nc1cccc(-c2cccc(-c3nc4ccccc4[nH]3)c2)c1)Nc1ccc(Cl)c(Cl)c1,6.2%,6.7%,7.6%
O=C(/C=C/c1ccc(C(F)(F)F)cc1)NCCCCCN1CCN(C(=O)Nc2ccc(F)c(Cl)c2)CC1,3.33%,2.52%,0.69%
COc1cc2ccccc2c(CON2C(=N)N=C(N)NC2(C)C)c1OC,2.53%,2.15%,1.62%
COc1ccccc1C(=O)C1CCCN(C(=O)c2ccccc2C(F)(F)F)C1 (configuration not stated),-0.79%,-0.77%,9.65%
Cc1nc(-c2cccc(C(=O)Nc3cnc4ccccc4c3)c2)no1,5.51%,3.53%,3.52%
Cc1cc(N)c2cc(NC(=O)c3cc4ccccc4s3)ccc2n1,-0.05%,-1.3%,-0.52%
O=C(COC(=O)c1cccc(S(=O)(=O)N2CCc3ccccc32)c1)NNC(=O)c1cccs1,4.4%,4.13%,2.91%
COc1ccc(C(C)Nc2nc(N)c3cc(OC)c(OC)cc3n2)cc1 (configuration not stated),4.72%,4.66%,4.42%
Cc1c(Cc2ccccc2Br)cnc2nc(N)nc(N)c12,9.6%,30.2%,14.2%
CN1CCN(CCCNCc2cccc(Nc3nccc(Nc4ccc(Oc5ccccc5)cc4)n3)c2)CC1,1.12%,2.79%,0.79%
CC(C)CN1CCCN(Cc2cccc(NC(=O)c3cc4ccccc4s3)c2)CC1,-0.04%,-0.28%,-5.16%
O=C(Nc1ccc(OC(F)(F)F)cc1)Nc1ccc([N+](=O)[O-])cc1,1.82%,2.15%,1.9%
Cc1cc2ncc(C(N)=O)c(Nc3ccc(N4CCOCC4)cc3)c2cc1S(C)(=O)=O,1.97%,3.83%,5.19%
CC(Oc1ccc(Cl)cc1Cl)c1nc(-c2ccc(NC(=O)c3ccco3)cc2)no1 (configuration not stated),2.46%,1.87%,-0.2%
O=C(/C=C/c1ccc(Cl)c(Cl)c1)NCCCCCCN1CCN(C(=O)Nc2cccc(Cl)c2)CC1,0.57%,1.97%,3.02%
CCCNc1ccc2nccc(CCN3CCC(NCc4ccc5c(c4)NC(=O)CS5)CC3)c2n1,0.84%,3.1%,2.43%
O=C(Nc1nc2cc(S(=O)(=O)NCCc3cccc(F)c3)ccc2n1CCCn1ccnc1)c1ccc(Cl)cc1,1.22%,0.32%,4.97%

Structure (SMILES),inhibition [1],inhibition [2],inhibition [3]
CCOCn1c(-c2ccccc2)cc2c3c(N)nc(N)nc3ccc21,98.3%,100%,101%
CCc1cn2c3c(cc(C(=O)N[C@@H](Cc4ccccc4)[C@H](O)CNC4CCCCC4)cc13)N(CC)S(=O)(=O)CC2,-0.63%,0.33%,-3.68%
CCCCCCCCCc1c(C)[nH]c2ccccc2c1=O,-1.28%,2.65%,2.28%
CCOC(=O)c1cc(C(=O)OC)c2ccccn12,2.17%,0.87%,1.34%
CC1(C)NC(N)=NC(=N)N1OCCCOc1ccc([N+](=O)[O-])cc1,0.81%,0.61%,0.11%
Cc1ccc2nc(C)n(C3CCN(C(=O)Cc4ccccc4C)CC3)c2c1,5.4%,8.18%,4.9%
CN(Cc1cccc(O)c1)C1CCCN(c2cc(NC(=O)c3ccc(F)cc3)ccn2)C1 (configuration not stated),3.85%,6.05%,5.91%
CCOc1cc(C(=O)NCC2CCN(CC3CCCCC3)CC2)ccc1-c1nc2cc(Cl)ccc2[nH]1,0.56%,1.54%,1.19%
CC(CN(C)C)C(=O)Nc1cccc(-c2ccc(-c3nc4cc(F)ccc4[nH]3)cc2)c1 (configuration not stated),-1.76%,-3.5%,-0.1%
CCN(CC)CCCC(C)Nc1c(-c2ccc(OC)cc2)cnc2ccccc12 (configuration not stated),2.85%,3.79%,0.36%
O=C(Nc1nccs1)c1cn(-c2ccccc2)nc1-c1ccc(Cl)s1,3.1%,2.82%,3.16%
COc1ccc(CNCc2ccc(-c3cccc(-c4nc5cc(F)ccc5[nH]4)c3)cc2)cc1,1.04%,4.45%,-2.49%
NC(=O)c1ccccc1OCC(=O)Nc1cccc(-c2cccc(-c3nc4ccccc4[nH]3)c2)c1,0.34%,1.07%,-4.32%
CNC(=O)Cc1ccc(C(=O)Nc2cccc(-c3cccc(-c4nc5cccc(C)c5[nH]4)c3)c2)cc1,-2.05%,-0.87%,-1.69%
COc1c(C)[nH]c(C)c(-c2ccc(Oc3cccc(C(F)(F)F)c3)cc2)c1=O,10.2%,10.6%,4.46%
O=C(NCCCN1CCCC1=O)NCc1ccccc1,0.3%,-0.23%,-0.11%
Cc1ccc(S(=O)(=O)c2nc(S(=O)(=O)c3ccccc3)sc2NCC2CCCO2)cc1 (configuration not stated),11.8%,11.1%,9.48%
